{"source": "PubChem BioAssay AID651699", "about": "(Sanford-Burnham Center for Chemical Genomics, 2012)", "note": "About 2,100 (0.58%) of roughly 360,000 compounds were called active. No stated cut-off is given here; in the data, active means inhibition above about 36%; inactive means the rest. The sample as a whole holds a higher share of actives than the screen did.", "data": [{"target": "NEDD8-conjugating enzyme Ubc12 (Homo sapiens) + NEDD8-activating enzyme E1 regulatory subunit (Homo sapiens) (UniProt P61081+Q13564)", "sequence (P61081 whole entry, looked up)": "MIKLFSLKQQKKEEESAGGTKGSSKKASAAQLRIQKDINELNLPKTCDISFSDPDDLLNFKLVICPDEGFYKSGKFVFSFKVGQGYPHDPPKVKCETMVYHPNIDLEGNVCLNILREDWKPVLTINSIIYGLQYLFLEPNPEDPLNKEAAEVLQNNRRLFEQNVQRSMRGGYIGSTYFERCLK", "sequence (Q13564 whole entry, looked up)": "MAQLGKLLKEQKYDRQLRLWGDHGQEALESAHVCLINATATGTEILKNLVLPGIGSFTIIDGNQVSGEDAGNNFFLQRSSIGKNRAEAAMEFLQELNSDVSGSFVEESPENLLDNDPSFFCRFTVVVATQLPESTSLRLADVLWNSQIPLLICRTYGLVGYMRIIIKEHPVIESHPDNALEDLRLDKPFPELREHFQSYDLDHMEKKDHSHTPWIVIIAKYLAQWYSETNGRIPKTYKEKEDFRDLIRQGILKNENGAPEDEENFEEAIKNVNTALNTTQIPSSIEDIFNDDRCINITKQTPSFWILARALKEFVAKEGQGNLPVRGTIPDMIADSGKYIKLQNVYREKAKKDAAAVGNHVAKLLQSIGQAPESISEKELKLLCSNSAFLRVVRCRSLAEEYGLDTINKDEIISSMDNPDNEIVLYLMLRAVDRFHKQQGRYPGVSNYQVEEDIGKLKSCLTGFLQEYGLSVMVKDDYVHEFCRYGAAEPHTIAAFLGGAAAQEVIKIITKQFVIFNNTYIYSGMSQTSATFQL", "test": "NEDD8 transfer onto cullin, blockade – biochemical, TR-FRET, uHTS, NAE and Ubc12, primary screen (AID 651699)", "conditions": "TR-FRET cullin neddylation, at 25 µM, active compounds read high", "values": [{"compound": "COc1cc(C2/C(=C(\\O)c3ccc4c(c3)CC(C)O4)C(=O)C(=O)N2c2nnc(C)s2)cc(OC)c1OC", "note": "(stereo not drawn)", "inhibition": "-20.5% (inactive)"}, {"compound": "COc1cc(/C(=C/c2ccccc2)c2ccccc2)c2c(c1)oc1ccccc12", "inhibition": "49.4% (active)"}, {"compound": "O=c1cc(CO)oc(C(Nc2cccc(C(F)(F)F)c2)c2ccccn2)c1O", "note": "(stereo not drawn)", "inhibition": "0.9% (inactive)"}, {"compound": "COc1ccc2c(c1)C(C)=CC(C)(C)N2C(=O)Nc1ccccc1", "inhibition": "41.3% (active)"}, {"compound": "Cc1cc(NC(=O)c2ccccc2C)no1", "inhibition": "-11.1% (inactive)"}, {"compound": "COc1ccc(OC)c(C(C)NC(=S)Nc2ccc(S(=O)(=O)Nc3ncccn3)cc2)c1", "note": "(stereo not drawn)", "inhibition": "5.42% (inactive)"}, {"compound": "Nc1nnnn1CC(=O)N/N=C/c1ccc(-c2cccc(Cl)c2)o1", "inhibition": "49.1% (active)"}, {"compound": "C=CCCC(=O)Nc1nc(C)c(-c2csc(Nc3ccc(Cl)cc3)n2)s1", "inhibition": "-8.67% (inactive)"}, {"compound": "Cc1cc(C(=O)OCC(=O)Nc2nnc(C(C)C)s2)c2ccccc2n1", "inhibition": "-11.2% (inactive)"}, {"compound": "C=CCNC(=O)C1CC=CCC1C(=O)O", "note": "(stereo not drawn)", "inhibition": "4.38% (inactive)"}, {"compound": "O=C(NCCCO)c1cc2c([nH]c3ccccc32)c(-c2ccc(F)cc2)n1", "inhibition": "44.3% (active)"}, {"compound": "COCCNC(=S)N1CCN(C)CC1", "inhibition": "2.77% (inactive)"}, {"compound": "Cc1nc2ccc(S(=O)(=O)NC(C(=O)N3CCCCCC3)C(C)C)cc2s1", "note": "(stereo not drawn)", "inhibition": "1.31% (inactive)"}, {"compound": "O=C(NCc1cccc(Cl)c1)C1CCC(=O)N(C2CC2)C1", "note": "(stereo not drawn)", "inhibition": "-4.68% (inactive)"}, {"compound": "CCCCNS(=O)(=O)c1ccc(S(=O)(=O)n2cnc3ccccc32)cc1", "inhibition": "-2.84% (inactive)"}, {"compound": "CCCNC(=O)CCn1nc(-c2ccccc2)c2ccccc2c1=O", "inhibition": "-0.32% (inactive)"}, {"compound": "COc1cccc(C(=O)N/N=C(\\C)c2cccc(NC(=O)c3ccc(F)cc3)c2)c1OC", "inhibition": "-8.13% (inactive)"}, {"compound": "COc1ccc(NC(=O)CCC(=O)N2CCN(S(=O)(=O)c3ccc(C)cc3)CC2)c(OC)c1", "inhibition": "2.78% (inactive)"}, {"compound": "O=C1N[C@H](Cc2c[nH]c3ccccc23)COC(=O)[C@H](Cc2ccc(F)cc2)C/C=C\\C[C@H]1CC(=O)N(CCO)Cc1ccccc1", "inhibition": "-4.67% (inactive)"}, {"compound": "Cc1nn(-c2ccccc2)c(NC(=O)c2cccs2)c(-c2ccc(Cl)cc2)c1=O", "inhibition": "5.28% (inactive)"}, {"compound": "COc1ccc(-c2cc3c(c4c2ccn4C)C2CCC3C2)cn1", "note": "(stereo not drawn)", "inhibition": "-50.3% (inactive)"}, {"compound": "O=C(Cn1nnc(-c2ccccc2)n1)N/N=C/c1ccc(-c2ccc(Cl)cc2)o1", "inhibition": "28.8% (inactive)"}, {"compound": "O=C(NCc1cccc(C(F)(F)F)c1)c1ccc2sc(COCCO)nc2c1", "inhibition": "3.36% (inactive)"}, {"compound": "C=CCNC(=O)c1ccc2c3n(nc2c1)-c1ccc(C)cc1CO3", "inhibition": "49.5% (active)"}, {"compound": "CC(C)Cc1nc(N2CCOCC2)c(C#N)c2c1CCC2", "inhibition": "44.8% (active)"}, {"compound": "CCOC(=O)CSc1nc2c(c(=O)n(Cc3ccccc3Cl)c(=O)n2C)n1C", "inhibition": "-3.76% (inactive)"}, {"compound": "Cc1ccc(N/N=C2\\COC(C)(C)CC2=O)cc1", "inhibition": "0.52% (inactive)"}, {"compound": "Cc1sc2c(c1C)c(=O)n(-c1ccccc1)c1nncn21", "inhibition": "-4.64% (inactive)"}, {"compound": "CC(C)c1ccc2oc(=O)cc(CN3CCN(Cc4ccccc4)CC3)c2c1", "inhibition": "8.04% (inactive)"}, {"compound": "COc1ccc(-c2c(C#Cc3ccsc3)c3cc(-c4ccc(CN5CCOCC5)cc4)ccc3n2C)cc1", "inhibition": "22.8% (inactive)"}, {"compound": "COc1ccc(/C=C(\\C#N)c2c[nH]c3ccccc23)cc1", "inhibition": "44.5% (active)"}, {"compound": "Cc1cc2cc(CN(Cc3cccs3)Cc3nnnn3CC3CCCO3)c(=O)[nH]c2cc1C", "note": "(stereo not drawn)", "inhibition": "4.8% (inactive)"}, {"compound": "CC1CCCCC1NC(=O)Cn1cnc2c1c(=O)n(C)c(=O)n2C", "note": "(stereo not drawn)", "inhibition": "5.44% (inactive)"}, {"compound": "COc1ccc(N2CC(C(=O)N[C@@H](C)C(=O)N3CCCCC3)CC2=O)cc1", "note": "(stereo partly drawn)", "inhibition": "-5.41% (inactive)"}, {"compound": "O=C(NCc1nnnn1-c1ccc(Cl)cc1)c1ccc2c(c1)OCO2", "inhibition": "-5.24% (inactive)"}, {"compound": "COc1ccc(/C=C/C(=O)OCC(=O)N2CCN(S(=O)(=O)c3ccc(C)cc3C)CC2)cc1OC", "inhibition": "24.4% (inactive)"}, {"compound": "COc1ccc(S(=O)(=O)N2CCN(C)CC2)c(C)c1", "inhibition": "-9.29% (inactive)"}, {"compound": "CC(=O)Nc1cc(-c2ccc(N3CCN(C)CC3)cc2)cn2c(-c3ccc(F)cc3)cnc12", "inhibition": "42.2% (active)"}, {"compound": "CC(=O)Cc1nsc(NC(=O)c2ccc(Cl)cc2Cl)n1", "inhibition": "12.4% (inactive)"}, {"compound": "COc1cccc(/C=N/Nc2cc(C)nc(-c3ccccc3O)n2)c1O", "inhibition": "40.2% (active)"}, {"compound": "Cc1ccc(NN=Nc2nc3c([nH]2)c(=O)n(C)c(=O)n3C)cc1", "inhibition": "1.85% (inactive)"}, {"compound": "CC(OC(=O)c1cc2ccccc2o1)C(=O)Nc1ccc(N2CCOCC2)cc1", "note": "(stereo not drawn)", "inhibition": "2.93% (inactive)"}, {"compound": "NC(=O)C1CCN(C(=O)/C(=C/c2ccco2)NC(=O)c2ccccc2)CC1", "inhibition": "2.01% (inactive)"}, {"compound": "O=C(OCCOCn1cc(Br)c(=O)[nH]c1=O)c1ccccc1", "inhibition": "1.74% (inactive)"}, {"compound": "Cc1cc(C)c2[nH]c(=O)c(CN(Cc3ccccc3)C(=S)NCCCN(C)C)cc2c1", "inhibition": "2.15% (inactive)"}, {"compound": "COc1ccc(C2OC(=O)CC2C(=O)NC(C)C)cc1", "note": "(stereo not drawn)", "inhibition": "4.68% (inactive)"}, {"compound": "CCOc1cc(/C=N/NC(=O)c2cccc(S(=O)(=O)N3CCOCC3)c2)ccc1OCC(=O)N(C)C", "inhibition": "6.83% (inactive)"}, {"compound": "COc1ccc(C2CC(c3cccs3)=NN2C(=O)COC(=O)c2cc3ccccc3cc2O)cc1OC", "note": "(stereo not drawn)", "inhibition": "0.97% (inactive)"}, {"compound": "CNC(=O)c1csc(Cc2c(Cl)sc3ccc(Cl)cc23)n1", "inhibition": "-6.49% (inactive)"}, {"compound": "COc1cc(NS(=O)(=O)c2ccc3ccccc3c2)c2ncccc2c1", "inhibition": "50.3% (active)"}, {"compound": "CC(C)C[C@H]1CNC(=O)C(=O)N1C[C@@H]1CCCN1C[C@H](Cc1ccccc1)N1C[C@H](CC(C)C)N(CC2CCCCCC2)C(=O)C1=O", "inhibition": "7.12% (inactive)"}, {"compound": "CCOc1ccc(/C=N\\NC(=O)c2c(C)nc3cc(C)ccn23)cc1", "inhibition": "2.94% (inactive)"}, {"compound": "O=C(O)C1C2C=CC(C2)C1C(=O)NCc1ccccc1", "note": "(stereo not drawn)", "inhibition": "-4.12% (inactive)"}, {"compound": "CC1(C(=O)NS(=O)(=O)c2ccc(C#N)cc2)CCN1C(=O)CC1CCCC1", "note": "(stereo not drawn)", "inhibition": "-3.86% (inactive)"}, {"compound": "CC1=C(C(=O)OCC2CCCCC2)C(c2ccc(F)cc2)NC(=O)N1", "note": "(stereo not drawn)", "inhibition": "10.3% (inactive)"}, {"compound": "S=c1[nH]nc(/C=C/c2ccccc2)o1", "inhibition": "40.5% (active)"}, {"compound": "Cc1cc(N)n2nc(-c3ccc(C(C)(C)C)cc3)cc2n1", "inhibition": "40.5% (active)"}, {"compound": "Cc1ccc2occ(/C=N/NC(=O)c3ccccc3C)c(=O)c2c1", "inhibition": "42.8% (active)"}, {"compound": "COc1cccc(/C=C/C(=O)OCC(=O)N2CCCc3ccccc32)c1", "inhibition": "40.6% (active)"}, {"compound": "CC(Oc1ccccc1[N+](=O)[O-])C(=O)N/N=C/c1ccoc1", "note": "(stereo not drawn)", "inhibition": "-9.94% (inactive)"}, {"compound": "CCOC(=O)[C@]12CCC=C1N(Cc1ccco1)C(=O)[C@H](CC(=O)NCc1cccc(C(F)(F)F)c1)C2", "inhibition": "5.67% (inactive)"}, {"compound": "COc1cc(F)c(C2=CC(=O)CC(C)(C)C2)cc1F", "inhibition": "-23.8% (inactive)"}, {"compound": "COC(=O)c1cc2c(N)c(C(=O)c3ccc(Cl)cc3)sc2nc1C(OC)OC", "inhibition": "12.2% (inactive)"}, {"compound": "CCOc1cc(C(=O)Nc2ccc(S(=O)(=O)Nc3cnc4ccccc4n3)cc2)cc(OCC)c1OCC", "inhibition": "6.73% (inactive)"}, {"compound": "CC(C(=O)NC1CCCCC1)N1C(=O)c2cccc3cccc1c23", "note": "(stereo not drawn)", "inhibition": "39.6% (active)"}, {"compound": "O=C(/C=C/c1cn(-c2ccccc2)nc1-c1ccc2c(c1)OCCO2)NCCCN1CCOCC1", "inhibition": "46.4% (active)"}, {"compound": "COc1c(C(C)C)oc2cc3oc(=O)ccc3cc12", "inhibition": "36.1% (inactive)"}, {"compound": "O=C(Nc1cc(-c2nn(CC(=O)N3CCCCC3)c(=O)c3ccccc23)ccc1N1CCOCC1)c1ccc(Cl)cc1", "inhibition": "20.1% (inactive)"}, {"compound": "CC(CCO)Nc1nc2c([nH]1)c(=O)n(C)c(=O)n2C", "note": "(stereo not drawn)", "inhibition": "10.7% (inactive)"}, {"compound": "O=C(NNC1=NCCC1)c1cccc(S(=O)(=O)N2CCCCC2)c1", "inhibition": "3.17% (inactive)"}, {"compound": "COc1ccc(C2c3[nH]c4ccccc4c3CCN2CCCn2cccn2)cc1C", "note": "(stereo not drawn)", "inhibition": "49.4% (active)"}, {"compound": "CCNC(=O)CN(c1ccc(C)cc1)S(=O)(=O)c1ccc(SC)cc1", "inhibition": "-3.17% (inactive)"}, {"compound": "O=S(=O)(c1cccc(Cn2nnc(-c3ccc(F)cc3)n2)c1)N1CCOCC1", "inhibition": "-1.01% (inactive)"}, {"compound": "CCOC(=O)C1CCCN(C(=O)C2CCN(S(=O)(=O)c3ccc(Cl)c(C(F)(F)F)c3)CC2)C1", "note": "(stereo not drawn)", "inhibition": "-19.5% (inactive)"}, {"compound": "COC(=O)c1ccc2nc(-c3ccc(F)cc3)c(Cc3ccc(C)cc3)n2c1", "inhibition": "36.3% (inactive)"}, {"compound": "N#Cc1cccc(OC(=O)c2ccc3c(=O)n4c(nc3c2)CCC4)c1", "inhibition": "-4.93% (inactive)"}, {"compound": "COc1ccc(OC)c(NC(=O)CSc2nc(N)c(-c3ccccc3)c(=O)[nH]2)c1", "inhibition": "26.4% (inactive)"}, {"compound": "CC1CCCC(NC(=O)CN2CCN(Cc3ccc(Cl)cc3)C2=O)C1C", "note": "(stereo not drawn)", "inhibition": "5.5% (inactive)"}, {"compound": "CN(C(=O)COC(=O)c1cc(-c2ccco2)nc2ccccc12)C1CCS(=O)(=O)C1", "note": "(stereo not drawn)", "inhibition": "-19.8% (inactive)"}, {"compound": "COC(=O)C1(C(=O)OC)C[C@H](c2ccccc2)N(Cc2ccccc2OC)[C@@H]1c1ccccc1", "inhibition": "-0.75% (inactive)"}, {"compound": "O=C(C[C@@H]1C/C=C\\CCC(=O)OC[C@@H]2CCCN2C1=O)NCCO", "inhibition": "-13.4% (inactive)"}, {"compound": "COc1ccc(N2C(=O)CC(Sc3n[nH]c(-c4ccc(C)cc4)n3)C2=O)cc1", "note": "(stereo not drawn)", "inhibition": "0.38% (inactive)"}, {"compound": "COc1cccc(C2c3[nH]c4ccccc4c3CCN2Cc2cccc(C)n2)c1", "note": "(stereo not drawn)", "inhibition": "48.7% (active)"}, {"compound": "Cc1cc(/C=C2/C(=N)N3C(=NC2=O)SN=C3S(C)(=O)=O)c(C)n1-c1ccccc1", "inhibition": "44.8% (active)"}, {"compound": "CN(C)c1nc(N)nc(CSc2nnnn2-c2cccc3ccccc23)n1", "inhibition": "-6.09% (inactive)"}, {"compound": "COCCNC(=O)c1ccc2nc(Cc3ccc(OC)c(OC)c3)oc2c1", "inhibition": "-5.61% (inactive)"}, {"compound": "CCCN(c1ccc(C(C)C)cc1)S(=O)(=O)c1c(C)[nH]c(=O)[nH]c1=O", "inhibition": "-4.15% (inactive)"}, {"compound": "O=C(NCC1CCCO1)c1cc2c([nH]c3ccccc32)c(-c2ccc(F)cc2)n1", "note": "(stereo not drawn)", "inhibition": "21% (inactive)"}, {"compound": "CCSC1=NCCN1C(=O)c1ccc(S(=O)(=O)N(CC)CC)cc1", "inhibition": "-10.5% (inactive)"}, {"compound": "CCOc1ccc(Cl)cc1-c1cc(C(=O)NCc2cccs2)[nH]n1", "inhibition": "-0.82% (inactive)"}, {"compound": "Cc1ccc(S(=O)(=O)N(Cc2cc3ccccc3[nH]c2=O)CC2CCCO2)cc1", "note": "(stereo not drawn)", "inhibition": "11.6% (inactive)"}, {"compound": "O=c1cc(CN2CCCCCCC2)c2c(ccc3ccccc32)o1", "inhibition": "47.4% (active)"}, {"compound": "COc1ccc([N+](=O)[O-])cc1NC(=O)COC(=O)/C=C/c1ccco1", "inhibition": "-34% (inactive)"}]}]}
